# G9a inh: inhibitors of human histone lysine methyltransferase G9a | Q96KQ7 | G9a H3K9 monomethylation, AlphaScreen, 2 h | Potency, µM (doses to about 102 µM), without a hit: top-dose activity, negative = inhibition, hits mostly inhibitors | 8.8% of 350,000 active; also: % is scaled to controls: 0 for no effect and ±100 for the full control effect; nearly all actives have a fitted effect of over 75% in size
#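 G9a (20 nM) was preincubated 15 min with compound, then reacted 2 h at room temperature with 500 nM biotin-H3K9 peptide and 20 µM SAM. Monomethyl-H3K9 detected by AlphaScreen using anti-H3K9me1 antibody.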
# BAZ2B inh: blocks human BAZ2B | 4.4% of 360,000 active | AlphaScreen BAZ2B-H3K14Ac peptide displacement | Potency, µM (highest dose often 114 µM), inactives show at the highest dose activity change, negative = inhibition, usual class: inhibitors | Q9UIF8; also: % is scaled to controls: 0 for no effect and ±100 for the full control effect; nearly all actives have a fitted effect of over 60% in size
#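 Inhibition is scored as reduced AlphaScreen emission. The BAZ2B/b-H3(5-23)K14Ac complex (50 nM each) in PBS pH 7.4, 0.01% Tween-20 meets compound (up to 110 uM) for 30 min at RT before bead addition.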
# GLS inh: inhibitors of human glutaminase (GLS); O94925; GLS enzymatic activity, qHTS titration; Potency, µM (titrated, usually from 45.5 µM), inactives show top-dose activity change, negative = inhibition, actives largely listed as inhibitors; 0.21% of 410,000 active; AID 624170; also: % is scaled to controls: 0 for no effect and ±100 for the full control effect
#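 Coupled fluorescence readout: glutamate oxidase/HRP/Amplex Red detect glutamate formed by hKGA from L-glutamine (1 mM solution added). Buffer 45 mM KH2PO4 pH 8.2, 0.02% Tween-20; reads at t0 and 30 min RT.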
# JMJD2A Tudor inh: inhibitors of human JMJD2A Tudor domain; AlphaScreen JMJD2A-Tudor / H3K4me3 peptide binding; Potency, µM (titrated, usually from 114 µM), without a hit: top-dose activity change, negative = inhibition, hits mostly inhibitors; 4.4% of 390,000 active; AID 504339; also: % is scaled to controls: 0 for no effect and ±100 for the full control effect; nearly all actives have a fitted effect of over 50% in size
# HP1b chromo inh: HP1-beta chromodomain-methylated histone interaction inhibition; P83916; 0.56% of 390,000 active; AlphaScreen HP1-beta / biotin-H3K9me3 peptide binding; Potency, µM (highest dose often 114 µM), for inactives: top-dose activity change, negative = inhibition, usual class: inhibitors; also: nearly all actives have a fitted effect of over 70% in size
#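 HP1-beta protein (50 nM final) preincubated 30 min at room temperature with biotinylated H3(1-18)K9me3 peptide (50 nM) in PBS pH 7.4, 0.01% Tween-20, then compound added for 30 min. AlphaScreen streptavidin donor/nickel chelate acceptor beads (10 ug/mL final), 30 min dark, luminescence read.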
# * = called active by the depositor; ? = inconclusive; . = not tested or not shown; [ ] = another dose, or the depositor's remark. Compounds with a hit are over-represented: about 10% of the library has one in this group of screens. Calls follow the shape of the dose curve; as a rule, active = well fitted curve in the direction sought with a large enough effect; inconclusive = small, poorly fitted or top-dose-only effect, or another doubt; inactive = no such curve, though single readings can be large; an effect the other way counts as inactive or inconclusive. Potency is read from the fitted curve at half-maximal effect.
SMILES,G9a inh,BAZ2B inh,GLS inh,JMJD2A Tudor inh,HP1b chromo inh
Cc1cc(-c2ccc(C)c(S(=O)(=O)NC(c3cccs3)C(C)C)c2)on1 (centres undefined),-3%[59 µM],-12%,-9%,-15%,8%
C=C(C)C(=O)Nc1cccc(C2=NOC3(C2)C[C@@H](C(N)=O)N(C(=O)C(=C)C)C3)c1 (some centres undefined),?,5µM*,-8%,7.9µM*,8.9µM*
CN(CCNC(=O)c1cc2c(=O)n(C)c3ccccc3c2n1C)Cc1ccccc1,50µM*,-35%,-1%,-26%,28%
CSc1nc(-c2ccco2)nn1C(=O)c1ccc(Cl)cc1,79µM*,-23%,.,.,.
c1coc(CNc2nc(-c3ccncc3)cs2)c1,-24%[59 µM],-11%,20%,?,-30%
COc1cccc(CNC(=O)CN2C(=O)N(c3cc(C)ccc3C)S(=O)(=O)c3ccccc32)c1OC,5%[59 µM],-11%,1%,-18%,23%
O=c1onc2n1-c1cc(Br)ccc1OC2,11%[59 µM],.,.,.,.
COc1ccccc1CCNC(=O)c1ccc(-c2nc(CSc3ccc(C)cc3)c(C)o2)cc1,-27%[59 µM],-10%,-2%,-17%,25%
O=C(CN(C(=O)CCC(=O)Nc1nccs1)c1cccc(C(F)(F)F)c1)NCC1CCCO1 (centres undefined),7%,-1%,-15%,7%,-11%
O=C(/C=C/c1ccc(-c2ccccc2[N+](=O)[O-])o1)c1ccc(Br)cc1,25µM*,28µM*,-7%,?,-36%
CCCCNC(=S)N/N=C/c1ccc(C#N)cc1,35%,-21%,8%,89µM*,?
Cc1nc(NC(=O)C2CC2)sc1C(=O)Nc1ccccc1,.,5%,3%,-7%,16%
CCCS(=O)(=O)N1CCN(Cc2ccncc2)CC1,?,35µM*,-7%,20µM*,?
CC(=O)Nc1ccc(S(=O)(=O)NNC(=O)c2cccc(Cl)c2)cc1,5.6µM*,-9%,25%,-24%,22%
CC(=O)c1ccc(-c2cccc(-c3nc4ccccn4c3NC3CCCCC3)c2)cc1,-13%[2.33 µM],40µM*,25%,?,-14%
COC(=O)c1cc(S(=O)(=O)N2CCN(c3ccccc3F)CC2)c[nH]1,5%[59 µM],-10%,-3%,-25%,57%
CCc1ccccc1N(C)S(=O)(=O)c1ccc2[nH]cc(C(=O)O)c(=O)c2c1,45µM*,?,-17%,-18%,31%
CN1CCN(c2ncc3nc(-c4ccc(Cl)cc4)c(=O)n(Cc4cccs4)c3n2)CC1,8%[0.501 µM],.,.,.,.
CCN(Cc1ccccc1)c1ccc(/C=N/N=C(N)N)cc1,?,?,13%,35µM*,?
C[C@@H]1CN([C@@H](C)CO)S(=O)(=O)c2ccc(Br)cc2O[C@@H]1CN(C)C(=O)C1CC1,.,.,1%,.,.
COc1ccc(N/N=C(C)/C(=N/O)C(=O)Nc2ccccc2)cc1,22µM*,-38%,26%,?,?
CCN(CC(=O)Nc1ccc(OC)cc1)C(=O)CN1C(=O)NC(C)(c2ccc3ccccc3c2)C1=O (centres undefined),11%,-23%,-1%,-18%,14%
c1cnc(N2CCN(Cc3ccc4c(c3)OCO4)CC2)nc1,1%[59 µM],-17%,14%,-17%,22%
COC(=O)CN1C(=O)[C@@H]2[C@H](C1=O)[C@@H]1CC(C(=O)OC)=C[C@@H](C(=O)OC)C3C1=C(C(=O)C31CCCCC1)[C@@H]2C (some centres undefined),.,.,.,-17%,5%
Clc1ccc2c(NNc3ccccc3Cl)ccnc2c1,3.2µM*,2µM*,1%,?,-18%
SMILES,G9a inh,BAZ2B inh,GLS inh,JMJD2A Tudor inh,HP1b chromo inh
CCN1CCN(CC(=O)Nc2cc(F)ccc2C)CC1,-13%,11%,-3%,-4%[11.4 µM],11%
Cc1ccc(-n2nc3ccc(N)cc3n2)c(C)c1,.,?,9%,-24%,-2%
CC(C)C[C@@H](CNCC(=O)[C@H](CC(=O)O)NC(=O)c1[nH]cnc1C(=O)N[C@H](CN)CC(C)C)NC(=O)c1nc[nH]c1C(=O)N[C@@H](C)C(=O)O,.,.,-9%,?,65%
N/C(=N\OCc1ccc([N+](=O)[O-])cc1)c1ccccn1,?,-18%,5%,-20%,21%
COc1ccc(NC(=O)C(c2cc3c(cc2[N+](=O)[O-])OCO3)N(C)Cc2ccccc2)cc1 (centres undefined),79µM*,?,-1%,?,?
N#Cc1nc(-c2ccc(F)cc2)oc1NCc1cccc2c1OCO2,-44%,-22%,2%,-12%,56%
O=C(c1ccco1)N(Cc1cccc(F)c1)C1CCS(=O)(=O)C1 (centres undefined),-9%,56µM*,3%,-13%,23%
CCSC1=NC(C)(C)C=C(/C=C/c2ccc(Cl)cc2Cl)N1,50µM*,-7%,-2%,-29%,-17%
Cc1cccc(C)c1-n1c(C)cc(/C=N/NC(=O)c2ccncc2)c1C,?,?,10%,?,15%
COc1ccc(NC(=S)N2c3ccccc3CC2C)cc1OC (centres undefined),50µM*,-37%,13%,-28%,-5%
CCOC(=O)CSC1=C(C#N)C(=O)NC(c2ccc(OC)cc2)S1 (centres undefined),?,50µM*,6%,25µM*,9%
CN(C)c1ccc(C(CNC(=O)c2ccc(-c3ccccc3)cc2)N2CCOCC2)cc1 (centres undefined),14µM*,35µM*,.,.,.
Cc1occc(=O)c1O,?,?,16%,25µM*,23%
Cc1cnc(NC(=O)c2cccc(S(=O)(=O)N3CCOCC3)c2)s1,7.1µM*,-5%,1%,-3%,42%
COc1ccc(-c2n[nH]c(=S)n2C2CCCCC2)cc1,2.5µM*,-7%,-10%,7.1µM*,17%
COc1ccccc1CC(=O)Nc1ccc(OC)c(OC)c1,33%[12.7 µM],7%,5%,-16%,5%
N#CC(c1ccccc1)c1ccc2c(C(F)(F)F)cc(C(F)(F)F)nc2n1 (centres undefined),10µM*,10µM*,-7%,45µM*,14µM*
CCN(c1ccccc1)S(=O)(=O)c1ccc(OC)c(NC(=O)c2cc(Cl)ccn2)c1,56µM*,-2%,-13%,-4%,33%
COc1ccc(-n2c(=S)[nH]c3[nH]ncc3c2=O)cc1,.,?,-8%,?,37%
CC(C)(C)C1CCC(=NNc2ncc(C(F)(F)F)cc2Cl)CC1 (centres undefined),26%[59 µM],79µM*,27%,-30%,13%
Cc1ccsc1-c1n[nH]c(=S)n1C1CCCCC1,1.6µM*,-8%,5%,35µM*,?
COc1ccccc1C(=O)NCC(=O)OCC(=O)N(CC(C)C)c1c(N)n(Cc2ccccc2)c(=O)[nH]c1=O,56µM*,6%,8%,-8%,7%

# Screens: PubChem BioAssay, National Center for Advancing Translational Sciences (NCATS)
